The sample as a whole holds a higher share of hits than the screen did.
C diff growth: C. difficile growth inhibitors, primary screen, HTS; Clostridium difficile clinical isolate growth, OD600, 24 h; active compounds read low; growth activity, negative = inhibition, % at 16 µg/mL (by protocol); 0.25% of 86,000 active; AID 1259249, 2017;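 active means mean growth activity at or below -80% and every replicate also at or below -80%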
Hits are given with their value; 0 = inactive.

SMILES	C diff growth
COc1ccc(CN(C)C[C@@H]2OCCCC[C@@H](C)Oc3ccc(NC(=O)Nc4cccc5ccccc45)cc3C(=O)N([C@H](C)CO)C[C@H]2C)cc1	0
C[C@H]1CN([C@@H](C)CO)C(=O)c2cccc(NC(=O)C3CCOCC3)c2O[C@@H]1CN(C)CC1CCCCC1	0
C/C=C/c1ccc(C2[C@@H]3CN(Cc4cc(OC)cc(OC)c4)C[C@H]2N3)cc1 (stereo partly specified)	0
O=C(c1cnccn1)N1C[C@H]2[C@@H](c3ccccc31)[C@H](CO)N2C(=O)CC1CC1	0
COc1ccc(S(=O)(=O)Nc2ccc3c(c2)C(=O)N([C@H](C)CO)C[C@@H](C)[C@@H](CN(C)C(=O)c2ccncc2)OCCCC[C@H](C)O3)cc1	0
C[C@@H]1CCCCO[C@H](CN(C)C)[C@@H](C)CN([C@H](C)CO)C(=O)c2cc(NS(=O)(=O)c3cccs3)ccc2O1	0
C[C@H](CO)N1C[C@H](C)[C@@H](CN(C)Cc2ccc(C(=O)O)cc2)Oc2cc(/C=C/c3ccccc3)ccc2S1(=O)=O	0
COc1ccc(NC(=O)N2CCC3(CC2)CN(C(=O)C2CCC2)[C@@H](CO)c2c3c3ccc(OC)cc3n2C)cc1	0
CO[C@H]1CN(C)C(=O)c2cc(NC(=O)Nc3ccc(Cl)cc3)ccc2OC[C@@H](C)NC[C@H]1C	0
CNC(=O)C[C@@H]1CC[C@H]2[C@H](COc3ccc(NC(=O)Nc4ccc(Cl)cc4)cc3C(=O)N2C)O1	0
COc1ccc(CN(C)C[C@H]2OCCCC[C@@H](C)Oc3ccc(NC(=O)Nc4ccc(C(F)(F)F)cc4)cc3C(=O)N([C@@H](C)CO)C[C@@H]2C)cc1	-101
O=C(c1ccccn1)N1CC2(C1)[C@@H](c1ccccc1)[C@H](CO)N2C(=O)CC1CC1	0
O=C(Nc1ccc(F)cc1)N[C@@H]1CC[C@@H](CCn2cc(-c3ccc(F)cc3)nn2)O[C@H]1CO	0
CO[C@H]1CN(C)C(=O)c2cc(NC(=O)Nc3ccc(Cl)c(Cl)c3)ccc2OC[C@@H](C)NC[C@@H]1C	-95.9
COc1ccc(C#Cc2ccc([C@H]3[C@@H](CO)N4C(=O)CN(C(=O)C5CCOCC5)C[C@@H]34)cc2)cc1	0

Source: PubChem BioAssay
